Source: PubChem (National Center for Advancing Translational Sciences (NCATS))
A549 tox: Nrf2 qHTS screen for inhibitors: counterscreen for cytotoxicity; A549 ARE-Fluc cells, CellTiter-Fluor viability, 18-24 h; Potency, µM (highest dose often 46 µM), inactives show at the highest dose activity change, negative = cytotoxicity, actives largely listed as inhibitors; actives 0.16% (n = 390,000); AID 504648, 2011; also: potency is read from the fitted curve at half-maximal effect
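A549 ARE-Fluc cells in 5% FBS OPTI-MEM, 5000 cells/well, rested 2 h then exposed to compounds in concentration-response for 18-24 h at 37 °C. Viability by CellTiter-Fluor fluorescence (Ex 405/Em 525) after 30 min; luciferase luminescence (BugLite, 15 min, RT) read afterwards.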
Giardia kill: Small Molecules that selectively kill Giardia lamblia: qHTS. Giardia lamblia trophozoite viability. activity change, % at 7.66 µM, hits read low. actives 0.15% (n = 340,000). AID 540267, 2011; in the data active = activity change below about -80%; inconclusive = between about -30% and that limit;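 also: parasites exposed to compound for two days anaerobically before the ATP read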
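Trophozoites 100 cells/well + cpd; 48 hrs, 37 deg C, anaerobic. ATPLite 1-Step added, 15-30 min RT, luminescence read (ATP-based viability).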
PI4K2A inh: qHTS for small molecular inhibitors of PI4K2A; Phosphatidylinositol 4-kinase type 2-alpha (Homo sapiens), Q9BTU6; purified PI4K2A, ADP-Glo luminescence, 1 h; stronger effect = lower value; activity change, negative = inhibition, % at 76.9 µM; actives 0.13% (n = 420,000); AID 1346378, 2018; in the data active = activity change below about -50%; inconclusive = mostly about -30% to -49%;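 also: -100% = wells without enzyme as full effect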
Target sequence (Q9BTU6 whole entry, looked up): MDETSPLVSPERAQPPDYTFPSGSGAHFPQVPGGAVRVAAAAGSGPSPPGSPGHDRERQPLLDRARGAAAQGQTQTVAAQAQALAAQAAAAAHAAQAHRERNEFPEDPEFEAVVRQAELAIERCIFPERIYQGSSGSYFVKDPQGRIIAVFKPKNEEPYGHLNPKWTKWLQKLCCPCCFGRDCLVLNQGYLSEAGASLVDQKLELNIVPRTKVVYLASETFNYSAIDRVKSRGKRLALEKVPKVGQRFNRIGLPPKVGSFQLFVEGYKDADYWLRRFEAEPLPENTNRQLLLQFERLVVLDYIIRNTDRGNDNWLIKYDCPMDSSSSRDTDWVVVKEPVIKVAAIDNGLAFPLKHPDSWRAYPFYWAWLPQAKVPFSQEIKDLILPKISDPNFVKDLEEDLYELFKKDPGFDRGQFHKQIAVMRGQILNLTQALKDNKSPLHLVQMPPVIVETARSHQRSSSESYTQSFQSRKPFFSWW
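ADP-Glo luminescence measured ADP generated by PI4K2A enzyme (4 ug/mL before mixing) with 1.2 mM PI substrate (pre-mix) and 300 microM ATP (pre-mix). Tris pH7.5 buffer with MgCl2, Triton X-100; 1 h reaction at ambient temperature.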
KB-V1 MDR tox: qHTS assay for MDR1-selective chemotherapeutics: Primary screen using the drug-selected MDR subline cells KB-V1; KB-V1 MDR cells viability, CellTiter-Glo, 72 h; actives 3.4% (n = 400,000); Potency, µM (series often up to 46.1 µM), most hits filed as cytotoxic; also: potency is read from the fitted curve at half-maximal effect; nearly all actives have a fitted effect of over 60% in size
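Following 72 h at 37 degrees C with compound, KB-V1 cell viability was read by CellTiter-Glo luminescence, medium being phenol-red-free DMEM plus 10% FBS; concentration-response parameters came from normalized, curve-fitted qHTS data.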
Nrf2 inh: Nrf2 qHTS screen for inhibitors; AID 504444, 2011; actives 2.1% (n = 360,000); A549 ARE-Fluc reporter, luciferase luminescence, 18-24 h; Potency, µM (series often up to 46 µM), without a hit: top-dose activity change, negative = inhibition, actives largely listed as inhibitors; also: potency is read from the fitted curve at half-maximal effect; nearly all actives have a fitted effect of over 60% in size
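A549 ARE_Fluc cells, 5000/well, 5% FBS OPTI-MEM; compounds in dose-response, 18-24 h at 37 °C/5% CO2; CellTiter-Fluor viability read (Ex 405/Em 525), then BugLite luciferase luminescence = Nrf2 activity.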
KB-3-1 cytotox: qHTS assay for MDR1-selective chemotherapeutics: Primary screen using the parental adenocarcinoma cell KB-3-1; KB-3-1 viability, CellTiter-Glo ATP luminescence, 72 h; Potency, µM (series often up to 46.1 µM), actives largely listed as cytotoxic; actives 1.4% (n = 400,000); also: potency is read from the fitted curve at half-maximal effect; nearly all actives have a fitted effect of over 60% in size
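72 h, 37 °C compound treatment of KB-3-1 parental cells; CellTiter-Glo added, 10 min, luminescence read. Data corrected against DMSO-only plates and normalized before curve fitting.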
* = called active by the depositor; i = inactive; ? = inconclusive; . = not tested or not shown. This is a sample that favours compounds with a hit; in the whole collection about 5.7% have one here. Unless noted, calls follow the shape of the dose curve; as a rule, active = well fitted curve in the direction sought with a large enough effect; inconclusive = small, poorly fitted or top-dose-only effect, or another doubt; inactive = no such curve, though single readings can be large; an effect the other way counts as inactive or inconclusive. Unless noted, % is scaled to controls: 0 for no effect and ±100 for the full control effect.

SMILES	A549 tox	Giardia kill	PI4K2A inh	KB-V1 MDR tox	Nrf2 inh	KB-3-1 cytotox
O=c1c2cc(NC(=S)NC3CCCC3)ccc2nc2n1CCCCC2	6.4%	-0.2	2.5	20.6µM*	?	i
Cc1cccc(N(C)S(=O)(=O)c2nnc(NC(=O)c3ccco3)s2)c1	1.9%	-2.5	-1.8	?	2.4%	i
CN1CCN(C(=O)c2cc(COc3ccc(F)cc3Cl)on2)CC1c1ccccc1 (centres undefined)	?	-5.9	-0.2	i	13µM*	16.4µM*
COc1cccc(NC(=O)Nc2cc(Cl)ccc2C)c1	-2.7%	-1.2	2.7	?	18.4µM*	i
COc1cccc(CNC(=O)CCn2nc(C)c3c(C)n(-c4ccccc4)nc3c2=O)c1	3.9%	.	0.9	i	-20.0%	i
CCn1cc(C(=O)O)c(=O)c2cc(F)c(N3CCN(C(=S)Nc4ccccc4OC)CC3)cc21	0.1%	-26.6	0.6	i	0.9%	?
CC(C)CNC(=S)NNC(=O)c1csc2c1CCCC2	?	-2.4	-2.9	i	?	i
COc1ccc(Br)cc1CN(C)C(=O)c1ccncc1	1.9%	6.2	2.2	i	1.0%	i
O=c1cc(-c2ccccc2Cl)oc2cc(O)cc(O)c12	-9.1%	-27.4	-4.4	i	-5.2%	i
COc1ccc(C2N=C(Nc3nc4ccccc4o3)NC3=C2C(=O)CC(C)(C)C3)cc1 (centres undefined)	2.3%	-17.1	.	i	6.1%	?
CCC(=NCCc1c(C)[nH]c2ccccc12)C1=C(O)CC(c2ccccc2)CC1=O (centres undefined)	-11.5%	13.4	-6.4	3.66µM*	-21.9%	4.61µM*
O=C(/C=C/c1ccco1)Nc1ccc(Oc2ccc(Cl)cc2)cc1	-16.9%	9.7	24.8	?	?	5.8µM*
O=C(C1CCN(c2ncnc3c2nc2n3CCCCC2)CC1)N1CCN(c2ccccc2F)CC1	1.1%	-0.7	3.1	i	?	i
CCOC(=O)c1cnc(-n2nc(C)cc2C)nc1NCCc1ccccc1	-1.7%	3.8	-7.0	0.731µM*	-26.8%	i
O=C(OC12CCCN(C1)/C(=C/c1cccc(Cl)c1)C2)c1ccco1 (centres undefined)	.	.	2.1	.	.	.
Cc1sc2nc(C3CC3)nc(SCC(=O)N3c4ccccc4CC3C)c2c1C (centres undefined)	?	24.6	-1.0	5.8µM*	16.8%	i
O=[N+]([O-])c1ccc(CN2CCCCCC2)s1	1.8%	?	-3.0	?	-3.4%	23.1µM*
Cc1ccc(N(C)C(=O)Cn2cc(S(=O)(=O)N3CCCC3)c(S(=O)(=O)N3CCCC3)c2)cc1	-1.7%	.	0.5	i	13.9%	i
O=S1(=O)Nc2c(ccc3cccnc23)-c2ccccc21	?	-7.7	-27.1	?	?	18.4µM*
CNc1snc(C)c1C(=O)OCC(=O)c1cc(F)ccc1OC	-8.2%	2.1	-2.4	i	11.6µM*	i
COc1cc(C2c3cc4c(cc3CC3COC(=O)N32)OCO4)cc(OC)c1OC (centres undefined)	-17.7%	25.1	-1.1	2.06µM*	?	0.731µM*
Cc1cc(SCn2nnc3ccccc3c2=O)nc2ccccc12	17.9%	15.7	-0.9	16.4µM*	2.2%	i
CCOC(=O)N1CCC(n2c(=O)[nH]c3cc(Cl)ccc32)CC1	.	.	3.6	.	.	.
COc1cc(/C=N/Nc2nc3ccccc3[nH]2)cc(OC)c1O	4.9%	0.2	-5.3	i	-4.4%	i
CSc1nn(Cc2ccc(C)cc2)c(N)c1S(=O)(=O)c1ccccc1	-1.5%	.	-1.6	i	16.4µM*	i
SMILES	A549 tox	Giardia kill	PI4K2A inh	KB-V1 MDR tox	Nrf2 inh	KB-3-1 cytotox
Cn1nc(-c2ccc(C(=O)Nc3ccc(F)cc3)cc2)c2ccccc2c1=O	-4.1%	4.5	0.0	?	18.4µM*	i
O=C(CCc1ccccc1)NC(=S)Nc1ccc(S(=O)(=O)N2CCOCC2)cc1	10.9%	-2.5	-1.7	4.61µM*	-9.3%	?
Cc1[nH]nc(-c2ccc(O)c(C)c2O)c1-c1cnn(-c2ccccc2)c1	?	2.4	-4.6	16.4µM*	.	i
O=C(OCc1cn(Cc2cccc(C(F)(F)F)c2)nn1)N1CCOCC1	.	.	-0.7	.	.	.
C[N+]1(CC(=O)c2c3ccccc3cc3ccccc23)CCOCC1	.	.	.	i	.	i
Cc1ccc(Nc2nc(N)nc(CN3CCN(c4ccccc4)CC3)n2)cc1Cl	-25.5%	-6.7	-2.8	16.4µM*	?	i
COc1ccc(SCC(CC(C)C)N2CCN(CCc3ccccc3)CCC2=O)cc1 (centres undefined)	-14.2%	-2.3	.	.	-24.8%	.
Cc1cc(=O)oc2cc(OCC(=O)N/N=C/c3ccccc3O)ccc12	0.9%	11.4	-0.5	i	9.2%	?
COc1ccc(-n2c(SCC(=O)NC3CCCCC3)nc3ccsc3c2=O)cc1	5.1%	-3.1	3.3	2.06µM*	9.6%	i
COc1ccccc1N1CCN(C(=O)c2ccc(Cl)c(S(=O)(=O)NCc3ccco3)c2)CC1	-26.1%	1.8	4.1	12.6µM*	?	7.08µM*
c1ccc(Cn2nnc3c(N4CCc5ccccc5C4)ncnc32)cc1	?	-25.3	0.4	14.6µM*	?	i
COc1ccc(CN2C(=O)CCC2(C)C(=O)NC2CCCCC2)c(OC)c1 (centres undefined)	11.2%	20.5	-3.6	20.6µM*	15.7%	i
C=CC[C@@H](CC(=O)N[C@H](CO)Cc1ccccc1)C(=O)N[C@H](COC(=O)[C@@H](CC=C)CC(=O)OC(C)(C)C)Cc1c[nH]c2ccccc12	11.6µM*	18.2	-1.4	?	20.6µM*	?
COCCCN1C(=O)[C@H](CC(=O)NCCc2ccccc2OC)[C@]2(C(=O)OC)CCCCC=C12	.	.	2.2	.	.	.
CSc1nc2nc3c(cn2n1)C(=O)CC(c1ccccc1)C3 (centres undefined)	0.6%	-6.7	11.8	13µM*	-15.4%	i
Cc1cc(N2C(=O)c3ccccc3C2=O)n[nH]1	12.6%	.	.	.	11.2%	.
CCOC(=O)[C@]12CCCCC/C=C\1N(CCc1ccc(Cl)cc1)C(=O)[C@H]2CC(=O)NCc1cccs1	.	.	4.8	.	.	.
CC(C)N(Cc1nc(-c2ccccc2)no1)C(=O)CCCN1C(=O)c2ccccc2C1=O	2.5%	-7.2	-2.2	i	-28.2%	i
O=C1Nc2ccccc2C1(O)Cc1ccccn1 (centres undefined)	1.2%	2.5	-0.4	i	1.3%	i
